# Laboratory results taken from the supplement of paper PMC11732987, “Enantioselective OTUD7B fragment discovery through chemoproteomics screening and high-throughput optimisation” (Communications Chemistry, 2025).
# Values without a mark were called inactive.
# Tests used:
# Assay in all cases: log2 ratio of Biotin-Ahx-Ub-VS probe labelling (fragment/DMSO); higher = less target engagement (more negative = stronger competition), active = hit call of the paper (q ≤ 0.05, log2 ratio ≤ -1)
# Settings in all cases: compound concentration: 200 uM; treatment time: 3 h
# [1] = molecular target: T1, ALG13 (UniProt Q9NP73)
# T1 sequence (whole entry): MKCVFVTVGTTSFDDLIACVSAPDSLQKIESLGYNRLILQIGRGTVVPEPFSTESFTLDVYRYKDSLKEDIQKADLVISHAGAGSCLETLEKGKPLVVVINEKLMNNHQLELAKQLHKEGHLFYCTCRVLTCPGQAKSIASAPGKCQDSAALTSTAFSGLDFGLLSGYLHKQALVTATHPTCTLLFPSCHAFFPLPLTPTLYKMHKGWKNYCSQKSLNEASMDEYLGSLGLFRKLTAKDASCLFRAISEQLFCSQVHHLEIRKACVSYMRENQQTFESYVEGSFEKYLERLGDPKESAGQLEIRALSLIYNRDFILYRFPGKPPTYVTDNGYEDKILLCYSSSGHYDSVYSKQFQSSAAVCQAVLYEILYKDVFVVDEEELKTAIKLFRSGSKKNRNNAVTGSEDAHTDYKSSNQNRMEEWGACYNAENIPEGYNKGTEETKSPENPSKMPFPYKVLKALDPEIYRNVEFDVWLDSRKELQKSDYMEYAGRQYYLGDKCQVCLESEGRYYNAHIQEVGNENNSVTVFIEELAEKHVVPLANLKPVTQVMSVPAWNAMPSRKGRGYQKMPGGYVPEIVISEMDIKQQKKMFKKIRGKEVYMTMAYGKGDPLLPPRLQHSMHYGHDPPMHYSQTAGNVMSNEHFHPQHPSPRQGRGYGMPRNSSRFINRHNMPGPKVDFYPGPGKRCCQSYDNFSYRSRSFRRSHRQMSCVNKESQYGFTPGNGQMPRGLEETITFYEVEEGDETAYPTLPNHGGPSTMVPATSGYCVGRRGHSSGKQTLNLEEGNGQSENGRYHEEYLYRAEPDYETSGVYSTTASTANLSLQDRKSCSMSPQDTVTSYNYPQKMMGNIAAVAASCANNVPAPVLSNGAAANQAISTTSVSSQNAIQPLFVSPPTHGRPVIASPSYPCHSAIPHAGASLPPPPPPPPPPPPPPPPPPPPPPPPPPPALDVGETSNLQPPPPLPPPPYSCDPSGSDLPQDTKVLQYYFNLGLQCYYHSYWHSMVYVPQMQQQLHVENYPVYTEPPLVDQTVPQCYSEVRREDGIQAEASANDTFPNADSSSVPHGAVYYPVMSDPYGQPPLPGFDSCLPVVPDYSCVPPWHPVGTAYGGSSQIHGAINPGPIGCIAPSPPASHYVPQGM
# Outline: (§1)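 Fragment (200 µM) or vehicle was incubated for 3 h with triplicate HEK293T lysate samples of 495 µg, which were then treated with Biotin-Ahx-Ub-VS at 0.5 µM final for 1 h. Labelled DUBs were enriched on NeutrAvidin, digested with LysC and trypsin, and analysed by diaPASEF LC-MS/MS. Values are average log2 fragment/vehicle ratios from an unpaired t-test on global-median-normalised Spectronaut label-free quantities, using proteins with ≥2 unique peptides.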
# [2] = molecular target: ATXN3 (UniProt P54252)
# Outline: as §1
# [3] = molecular target: T2, BAP1 (UniProt Q92560)
# T2 sequence (whole entry): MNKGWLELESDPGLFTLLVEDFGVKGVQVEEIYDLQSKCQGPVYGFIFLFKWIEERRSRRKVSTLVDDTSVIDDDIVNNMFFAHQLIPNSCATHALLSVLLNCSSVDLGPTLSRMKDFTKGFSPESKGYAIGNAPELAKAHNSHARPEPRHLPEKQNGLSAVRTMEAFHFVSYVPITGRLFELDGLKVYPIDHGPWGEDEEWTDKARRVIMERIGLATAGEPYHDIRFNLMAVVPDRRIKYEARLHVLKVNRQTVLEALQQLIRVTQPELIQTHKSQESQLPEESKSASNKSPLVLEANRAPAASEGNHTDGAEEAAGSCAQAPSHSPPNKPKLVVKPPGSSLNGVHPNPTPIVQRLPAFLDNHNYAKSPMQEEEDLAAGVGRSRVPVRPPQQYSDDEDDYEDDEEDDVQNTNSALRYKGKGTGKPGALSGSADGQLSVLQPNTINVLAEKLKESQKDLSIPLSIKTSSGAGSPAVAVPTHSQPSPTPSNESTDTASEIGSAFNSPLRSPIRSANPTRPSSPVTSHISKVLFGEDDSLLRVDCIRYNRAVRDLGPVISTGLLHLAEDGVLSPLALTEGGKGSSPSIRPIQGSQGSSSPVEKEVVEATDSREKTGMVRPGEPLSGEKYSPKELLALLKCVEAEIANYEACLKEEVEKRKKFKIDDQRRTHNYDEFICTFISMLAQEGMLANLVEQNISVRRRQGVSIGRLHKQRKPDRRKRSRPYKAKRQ
# Outline: as §1
# [4] = molecular target: EIF3F (UniProt O00303)
# Outline: as §1
# [5] = molecular target: EIF3H (UniProt O15372)
# Outline: as §1
# [6] = molecular target: T3, FAM105A (UniProt Q9NUU6)
# T3 sequence (whole entry): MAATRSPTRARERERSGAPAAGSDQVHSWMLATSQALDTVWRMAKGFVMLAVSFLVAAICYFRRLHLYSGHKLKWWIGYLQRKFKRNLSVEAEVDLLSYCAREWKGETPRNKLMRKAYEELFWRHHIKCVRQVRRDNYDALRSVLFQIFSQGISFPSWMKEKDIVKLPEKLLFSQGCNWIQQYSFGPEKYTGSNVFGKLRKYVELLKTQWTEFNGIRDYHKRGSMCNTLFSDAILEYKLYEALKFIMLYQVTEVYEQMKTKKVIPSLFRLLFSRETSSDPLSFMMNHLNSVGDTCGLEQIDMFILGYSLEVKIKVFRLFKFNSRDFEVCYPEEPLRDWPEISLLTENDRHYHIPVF
# Outline: as §1
# [7] = molecular target: OTUB1 (UniProt Q96FW1)
# Outline: as §1
# [8] = molecular target: T4, OTUD4 (UniProt Q01804)
# T4 sequence (whole entry): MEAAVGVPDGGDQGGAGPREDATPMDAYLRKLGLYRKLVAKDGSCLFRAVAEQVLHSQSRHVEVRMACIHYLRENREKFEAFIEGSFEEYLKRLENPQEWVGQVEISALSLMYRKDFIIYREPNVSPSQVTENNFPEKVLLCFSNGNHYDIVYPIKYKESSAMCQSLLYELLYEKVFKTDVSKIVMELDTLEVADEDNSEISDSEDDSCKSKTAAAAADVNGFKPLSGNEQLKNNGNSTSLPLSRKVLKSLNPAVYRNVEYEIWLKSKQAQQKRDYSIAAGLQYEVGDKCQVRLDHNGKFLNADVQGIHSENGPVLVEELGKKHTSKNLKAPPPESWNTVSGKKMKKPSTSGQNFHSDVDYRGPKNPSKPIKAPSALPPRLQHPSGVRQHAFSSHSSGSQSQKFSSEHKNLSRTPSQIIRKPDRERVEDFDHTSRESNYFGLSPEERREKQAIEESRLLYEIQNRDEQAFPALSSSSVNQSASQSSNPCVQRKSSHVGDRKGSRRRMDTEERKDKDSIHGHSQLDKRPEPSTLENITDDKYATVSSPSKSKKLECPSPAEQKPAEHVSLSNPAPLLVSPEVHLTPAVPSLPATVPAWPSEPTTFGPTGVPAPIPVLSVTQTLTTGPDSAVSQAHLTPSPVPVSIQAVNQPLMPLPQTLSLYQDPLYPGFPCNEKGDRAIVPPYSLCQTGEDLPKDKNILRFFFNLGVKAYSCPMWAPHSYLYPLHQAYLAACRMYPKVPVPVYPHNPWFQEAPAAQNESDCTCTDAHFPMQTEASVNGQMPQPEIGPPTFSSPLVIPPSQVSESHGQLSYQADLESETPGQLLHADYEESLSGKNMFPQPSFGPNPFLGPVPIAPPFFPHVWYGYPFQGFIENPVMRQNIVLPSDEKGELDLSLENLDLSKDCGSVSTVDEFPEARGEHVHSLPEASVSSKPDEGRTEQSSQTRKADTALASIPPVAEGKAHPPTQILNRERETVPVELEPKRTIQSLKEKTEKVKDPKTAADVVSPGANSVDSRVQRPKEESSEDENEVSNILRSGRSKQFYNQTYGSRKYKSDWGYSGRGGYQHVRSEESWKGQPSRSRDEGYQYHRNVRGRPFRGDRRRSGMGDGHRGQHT
# Outline: as §1
# [9] = molecular target: T5, OTUD5 (UniProt Q96G74)
# T5 sequence (whole entry): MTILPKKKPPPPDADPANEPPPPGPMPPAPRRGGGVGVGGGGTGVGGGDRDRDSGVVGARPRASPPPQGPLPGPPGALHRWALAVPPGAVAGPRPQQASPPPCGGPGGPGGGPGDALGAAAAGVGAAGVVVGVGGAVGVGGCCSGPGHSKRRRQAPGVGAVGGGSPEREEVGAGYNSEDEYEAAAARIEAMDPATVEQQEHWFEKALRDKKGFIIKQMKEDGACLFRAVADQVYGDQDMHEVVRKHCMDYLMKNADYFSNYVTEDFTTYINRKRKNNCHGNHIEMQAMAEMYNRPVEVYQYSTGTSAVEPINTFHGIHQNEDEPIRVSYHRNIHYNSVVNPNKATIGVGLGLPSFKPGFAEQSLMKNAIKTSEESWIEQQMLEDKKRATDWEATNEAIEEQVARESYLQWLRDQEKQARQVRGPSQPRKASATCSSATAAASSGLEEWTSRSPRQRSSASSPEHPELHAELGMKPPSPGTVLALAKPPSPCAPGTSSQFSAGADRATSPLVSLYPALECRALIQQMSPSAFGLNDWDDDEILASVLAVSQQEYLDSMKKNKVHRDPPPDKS
# Outline: as §1
# Chain of ATXN3 (P54252 whole entry): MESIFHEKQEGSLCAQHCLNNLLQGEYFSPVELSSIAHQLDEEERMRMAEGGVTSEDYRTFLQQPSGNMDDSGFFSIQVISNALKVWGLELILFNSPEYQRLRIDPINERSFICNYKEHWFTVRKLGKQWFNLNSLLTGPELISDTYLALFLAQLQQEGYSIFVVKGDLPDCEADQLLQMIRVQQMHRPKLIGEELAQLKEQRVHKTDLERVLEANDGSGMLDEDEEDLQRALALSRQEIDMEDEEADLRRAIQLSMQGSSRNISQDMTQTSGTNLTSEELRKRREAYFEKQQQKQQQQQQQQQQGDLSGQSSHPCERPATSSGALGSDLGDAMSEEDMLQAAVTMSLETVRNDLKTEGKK
# Chain of EIF3F (O00303 whole entry): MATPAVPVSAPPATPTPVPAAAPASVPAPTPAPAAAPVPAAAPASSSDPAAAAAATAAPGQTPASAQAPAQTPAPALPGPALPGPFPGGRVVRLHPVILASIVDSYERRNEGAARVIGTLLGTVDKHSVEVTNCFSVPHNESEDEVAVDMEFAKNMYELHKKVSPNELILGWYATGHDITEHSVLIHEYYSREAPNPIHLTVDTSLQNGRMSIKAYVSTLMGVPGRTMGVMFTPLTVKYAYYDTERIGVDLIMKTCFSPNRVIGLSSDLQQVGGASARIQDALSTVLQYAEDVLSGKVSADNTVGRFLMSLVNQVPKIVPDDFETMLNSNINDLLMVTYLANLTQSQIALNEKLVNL
# Chain of EIF3H (O15372 whole entry): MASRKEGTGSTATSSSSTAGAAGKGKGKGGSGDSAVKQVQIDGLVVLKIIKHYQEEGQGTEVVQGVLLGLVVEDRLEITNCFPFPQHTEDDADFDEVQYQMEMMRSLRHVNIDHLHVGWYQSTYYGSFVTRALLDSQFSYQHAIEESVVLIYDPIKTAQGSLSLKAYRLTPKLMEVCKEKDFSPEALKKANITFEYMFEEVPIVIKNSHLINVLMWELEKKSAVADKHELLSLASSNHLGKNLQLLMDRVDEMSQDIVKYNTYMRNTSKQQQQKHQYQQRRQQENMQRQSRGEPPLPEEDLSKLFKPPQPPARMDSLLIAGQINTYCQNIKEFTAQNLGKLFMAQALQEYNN
# Chain of OTUB1 (Q96FW1 whole entry): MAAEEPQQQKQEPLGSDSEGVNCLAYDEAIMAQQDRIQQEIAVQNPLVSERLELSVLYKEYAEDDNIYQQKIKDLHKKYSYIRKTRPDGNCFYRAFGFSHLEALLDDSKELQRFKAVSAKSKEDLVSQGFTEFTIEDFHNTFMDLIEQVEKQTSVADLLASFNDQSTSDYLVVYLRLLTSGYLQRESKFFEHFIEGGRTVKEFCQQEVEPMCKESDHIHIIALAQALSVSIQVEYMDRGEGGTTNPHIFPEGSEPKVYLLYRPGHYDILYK
smiles,measurement,setting,value
O=C(CCl)NCCc1ccc2c(c1)OCCO2,log2 ratio of Biotin-Ahx-Ub-VS probe labelling,[1],-0.0432
same,log2 ratio of Biotin-Ahx-Ub-VS probe labelling,[2],-0.16
same,log2 ratio of Biotin-Ahx-Ub-VS probe labelling,[3],-1.7 (active)
same,log2 ratio of Biotin-Ahx-Ub-VS probe labelling,[4],-0.184
same,log2 ratio of Biotin-Ahx-Ub-VS probe labelling,[5],0.186
same,log2 ratio of Biotin-Ahx-Ub-VS probe labelling,[6],0.307
same,log2 ratio of Biotin-Ahx-Ub-VS probe labelling,[7],-0.173
same,log2 ratio of Biotin-Ahx-Ub-VS probe labelling,[8],-0.539
same,log2 ratio of Biotin-Ahx-Ub-VS probe labelling,[9],-0.693
